This is a sample that favours compounds with a hit; in the whole collection about 9.3% have one here.
ELG1 DNA repair: inhibitors of ELG1-dependent DNA repair in HEK293T cells | 330,000 compounds, 2.3% hits | AID 504467 | HEK293T ELG1-luciferase reporter, luminescence, 16 h; DNA damage induced by 5-fluorouridine | Potency, µM (series often up to 46.1 µM), for inactives: at the highest dose activity change, negative = inhibition, usual class: inhibitors; further: on the % scale 0 is the no-effect control and ±100 the full control effect; nearly all actives have a fitted effect of over 55% in size
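In this reporter screen, reduction of luminescence relative to DMSO vehicle indicated activity. Compounds and 5-fluorouridine were added together to 2,000 cells per well, incubated for 16 hr at 37 °C, then developed with ONE-Glo.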
ELG1 genotox: induces genotoxicity in HEK293T cells with luciferase-tagged ELG1. HEK293T ELG1-luciferase reporter, luminescence, 16 h. Potency, µM (series often up to 46 µM), for the others: top-dose activity change, positive = activation, most hits filed as activators. 330,000 compounds, 1.3% hits; further: % of control where 0% means no effect; nearly all actives have a fitted effect of over 60% in size
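ELG1-luciferase HEK293T cells, 2,000/well; compound pinned in; 16 hr, 37 °C, 5% CO2; ONE-Glo, 30 min RT; luminescence on CCD imager.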
SMN2 splice up: enhancers of SMN2 splice variant expression | HEK293 SMN2-luciferase splicing reporter, luminescence, 30-36 h | Potency, µM (highest dose often 46.1 µM), without a hit: at the top dose activity change, positive = activation, usual class: activators | 210,000 compounds, 2.8% hits | AID 1458; further: % of control where 0% means no effect; nearly all actives have a fitted effect of over 55% in size
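HEK293 cells carry an SMN2 minigene-luciferase reporter in which exon 7 inclusion puts luciferase in frame. Cells were seeded at 2000 cells/well, attached for 10-12 hours, then exposed to compounds for 30-36 hours at 37C before ONE-Glo luminescence.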
Rab9 prom act: activators of Rab9 promoter; Huh7 Rab9 promoter-luciferase reporter, luminescence, 24 h; Potency, µM (titrated, usually from 9.22 µM), inactives show top-dose activation, negative = inhibition, hits mostly activators; 320,000 compounds, 2.8% hits; further: % of control where 0% means no effect; nearly all actives have a fitted effect of over 60% in size
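Stable Rab9-luc Huh7, 1500 cells/well, 2 h settle; cmpd in DMSO, 24 h, 37 °C/5% CO2; luciferase reagent 10 min RT; luminescence.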
NPC1 prom act: activates the NPC1 promoter; 320,000 compounds, 2.4% hits; Potency, µM (highest dose often 9.22 µM), for inactives: top-dose activation, most hits filed as activators; Huh7 NPC1 promoter luciferase reporter, 24 h; further: % of control where 0% means no effect; nearly all actives have a fitted effect of over 60% in size
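In 1536-well qHTS, Huh7 cells harboring an NPC1 promoter–luciferase construct received compound for 24 h; activation was quantified by luminescence following luciferase reagent addition.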
FLuc counter: counter-screen for miR-21 project: firefly luciferase inhibitors or activators. Potency, µM (titrated, usually from 57.5 µM), for the others: top-dose activity change, negative = inhibition, actives largely listed as inhibitors. 360,000 compounds, 6.9% hits. P08659. purified FLuc, Km substrates, luminescence inhibition. AID 588342;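 further: plate controls were vehicle for no effect and reference inhibitor for full effect; nearly all actives have a fitted effect of over 55% in size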
Target sequence (P08659 whole entry, looked up): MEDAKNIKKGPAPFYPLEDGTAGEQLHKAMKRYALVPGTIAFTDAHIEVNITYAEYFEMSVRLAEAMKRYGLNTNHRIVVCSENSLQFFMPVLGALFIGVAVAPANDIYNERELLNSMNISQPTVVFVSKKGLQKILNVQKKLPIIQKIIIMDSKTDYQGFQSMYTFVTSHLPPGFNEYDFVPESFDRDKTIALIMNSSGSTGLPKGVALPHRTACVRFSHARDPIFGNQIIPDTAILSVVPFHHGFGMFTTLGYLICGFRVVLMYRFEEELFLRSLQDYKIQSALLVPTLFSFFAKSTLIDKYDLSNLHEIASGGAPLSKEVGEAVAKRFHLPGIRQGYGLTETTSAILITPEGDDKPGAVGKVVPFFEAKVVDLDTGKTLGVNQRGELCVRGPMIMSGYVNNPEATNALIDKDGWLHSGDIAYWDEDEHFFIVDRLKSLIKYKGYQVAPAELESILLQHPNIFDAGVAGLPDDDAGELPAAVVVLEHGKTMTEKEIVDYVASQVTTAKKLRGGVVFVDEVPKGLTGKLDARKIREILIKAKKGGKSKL
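Biochemical qHTS of compounds, final roughly 60 µM downward over six points, against 10 nM purified firefly luciferase using Km concentrations of substrates (10 uM D-luciferin, 10 uM ATP) in Tris acetate pH 7.5 buffer; luminescence output.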
ELG1 FLuc counter: luciferase inhibition in cell-free luciferin readout for ELG1 hits. Potency, µM (doses to about 46.1 µM), for inactives: top-dose activity change, negative = inhibition, hits mostly inhibitors. cell-free firefly luciferase luminescence counter-screen, ViewLux. 350 compounds, 3% hits. AID 624247. shares compounds with ELG1 DNA repair; further: on the % scale 0 is the no-effect control and ±100 the full control effect
ELG1-Luc inh: inhibits ELG1-dependent DNA repair in HEK293T cells, confirmed; AID 624248; Potency, µM (highest dose often 46.1 µM), for the others: top-dose activity change, negative = inhibition, actives largely listed as inhibitors; HEK293T ELG1-luciferase levels, luminescence; cells co-treated with 5-fluorouridine; shares compounds with ELG1 DNA repair; 670 compounds, 68% hits; further: on the % scale 0 is the no-effect control and ±100 the full control effect; nearly all actives have a fitted effect of over 55% in size
ELG1 MMS Luc: inhibits ELG1-dependent repair under MMS stimulation in HEK293T cells; shares compounds with ELG1 DNA repair; HEK293T luciferase-tagged ELG1 level, MMS stimulated; Potency, µM (doses to about 46.1 µM), for inactives: at the highest dose activity change, negative = inhibition, most hits filed as inhibitors; 670 compounds, 53% hits; further: on the % scale 0 is the no-effect control and ±100 the full control effect; nearly all actives have a fitted effect of over 60% in size
ELG1 5-FU: confirmation of ELG1 repair inhibitors: viability with 5FU; shares compounds with ELG1 DNA repair; cell viability with 5-FU, ELG1-dependent repair; Potency, µM (top dose mostly 46.1 µM), for inactives: at the top dose activity change, negative = viability loss, actives largely listed as cytotoxic; 670 tested, under 10 active; AID 624250;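 further: ELG1-luc HEK293T cells cotreated with 5-fluorouridine at 10 µM final; viability measured 16 h after compound addition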
ELG1 MMS cell: confirmation of ELG1 repair inhibitors: viability with MMS; Potency, µM (titrated, usually from 46.1 µM), for inactives: top-dose activity change, negative = viability loss, usual class: cytotoxic; Cell viability with MMS, ELG1-dependent DNA repair; shares compounds with ELG1 DNA repair; 670 compounds, 33% hits;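 further: ELG1-luc HEK293T cells co-treated with 10 µM MMS; viability read 16 h after compound addition; on the % scale 0 is the no-effect control and ±100 the full control effect; nearly all actives have a fitted effect of over 60% in size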
ELG1 unstim viab: unstimulated viability counter-screen for ELG1 repair hits | shares compounds with ELG1 DNA repair | cell viability counter-screen, unstimulated, luminescence | Potency, µM (titrated, usually from 45.9 µM), for inactives: at the top dose activity change, negative = loss of viability, hits mostly cytotoxic | 900 compounds, 8% hits | AID 624252;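 further: compound exposure lasted 16 hours before reading; on the % scale 0 is the no-effect control and ±100 the full control effect; nearly all actives have a fitted effect of over 55% in size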
FLuc enzyme: firefly luciferase inhibition counter-screen | purified firefly luciferase, luminescence counter-screen | shares compounds with ELG1 DNA repair | Potency, µM (titrated, usually from 57.5 µM), inactives show at the top dose activity, negative = inhibition, hits mostly inhibitors | 350 compounds, 10% hits; further: on the % scale 0 is the no-effect control and ±100 the full control effect
* = called active by the depositor; ? = inconclusive; / = no result shown; [ ] = dose if it differs, or a comment. The call rests on the fitted dose curve; in most records, active means well fitted curve in the direction sought with a large enough effect; inconclusive means small, poorly fitted or top-dose-only effect, or another doubt; inactive means no such curve, though single readings can be large; an effect the other way counts as inactive or inconclusive. Potency means the concentration at half of the fitted maximal effect.

SMILES	ELG1 DNA repair	ELG1 genotox	SMN2 splice up	Rab9 prom act	NPC1 prom act	FLuc counter	ELG1-Luc inh	ELG1 MMS Luc	ELG1 5-FU	ELG1 MMS cell	ELG1 unstim viab	others
COc1cc(C(=O)Nc2ccccc2NC(=O)c2cc(OC)c(OC)c(OC)c2)cc(OC)c1OC	3.3µM*	-1%	/	-1%	1%	0%	3.1µM*	0%	?	10%	?
CCOC(=O)C1=C(COC(=O)c2ncc(Cl)c(Cl)c2Cl)NC(=O)NC1C (stereo unspecified)	14%	-1%	/	-5%	9%	1%	/	/	/	/	/
O=C(CCc1nnc2n(Cc3ccc(Cl)cc3)c(=O)c3ccccc3n12)N1CCN(c2ccccn2)CC1	3.7µM*	0%[9.26 µM]	/	-4%	-5%	2%	6.3µM*	22µM*	?	?	-10%
CCCCCn1c(N)c(-c2nc3ccccc3s2)c2c([N+](=O)[O-])nn(C)c(=O)c21	0.73µM*	0%	/	-7%	-6%	-16%	5µM*	28µM*	?	?	-4%	ELG1 FLuc counter=?;FLuc enzyme=-9%
CCOC(=O)c1nc(Nc2ccc(C(C)=O)cc2)c2ccccc2n1	1.6µM*	-9%	-3%	0%	0%	-19%	2.8µM*	?	?	7%	-12%
Cc1cc(C(=O)NNc2ccc(F)cc2F)no1	4.1µM*	9%	/	-2%	0%	2%	20%	28%	-9%	-5%	-11%
CSc1ncnc2c1ncn2C1OC(CO)C(O)C1O (stereo unspecified)	/	/	-53%	/	/	/	0.04µM*	2µM*	?	?	0.56µM*	ELG1 FLuc counter=4%;FLuc enzyme=-1%
O=c1nc2n(c3cccc(Cl)c13)CCCCC2	11%	3%	/	-3%	-3%	-2%	/	/	/	/	/
Fc1ccc(-c2cc3nc(-c4ccccc4)cc(N4CCOCC4)n3n2)cc1	?	-6%	1%	-1%	-3%	-1%	/	/	/	/	/
COCc1ccc(-c2c(-c3ccc(OC)cc3)oc(=O)c3cc(OC)c(OC)cc23)cc1	-8%	17%	/	/	/	/	/	/	/	/	/
CC(=O)c1ccc(N2CCN(C(=O)CNS(=O)(=O)c3ccc4c(c3)OCCCO4)CC2)c(F)c1	-21%	-1%	/	-4%	-4%	-1%	/	/	/	/	/
C[C@H](CO)N1C[C@H](C)[C@@H](CN(C)C(=O)Nc2ccc(C(F)(F)F)cc2)Oc2c(NC(=O)CCC(F)(F)F)cccc2C1=O	1.8µM*	-1%	/	/	/	/	3.5µM*	22%	?	9%	-8%
Cc1ccc(Cl)c2c1=NC(=O)C=2c1[nH]c(=S)[nH]c1O	-5%	-9%	29%	-1%	1%	19µM*	/	/	/	/	/
CCC(C)NC(=O)c1oc2ccc(S(=O)(=O)N3CCC4(CC3)OCCO4)cc2c1C (stereo unspecified)	-25%	-18%	/	-1%	1%	0%	16µM*	?	4%	-4%	-20%	ELG1 FLuc counter=-9%;FLuc enzyme=-2%
COc1ccc(/C=C/c2ccc3ccccc3n2)c(OC)c1	/	/	/	/	/	/	/	/	/	/	-25%	ELG1 FLuc counter=-9%;FLuc enzyme=?
COc1ccc(/C=C/C(=O)O/N=C(\N)c2ccccn2)cc1OC	?	?	/	/	/	/	/	/	/	/	-9%

Screening results deposited in PubChem BioAssay by National Center for Advancing Translational Sciences (NCATS).
